HT1080 IDH1KD tx – qHTS for induction of synthetic lethality in tumor cells producing 2HG: qHTS for the HT-1080-IDH1KD cell line; HT-1080 IDH1 knockdown viability, ATP luminescence, 48 h; Potency, µM (highest dose often 46.1 µM), inactives show top-dose activity, negative = toxicity, hits mostly cytotoxic; hit rate 2% among 360,000;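 further: potency means the concentration at half of the fitted maximal effect; 0% = DMSO wells and -100% = cell-free medium wells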
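Viability of IDH1-knockdown HT-1080 fibrosarcoma cells was assessed by CellTiter-Glo after 48 h at 37 °C with titrated compound; concentration-effect curves were classified by fit quality and response size.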
TDP1 cell noCPT – qHTS for Inhibitors of human tyrosyl-DNA phosphodiesterase 1 (TDP1): qHTS in cells in absence of CPT; DT40 Tdp1-/- hTDP1 cells, no CPT, ATP luminescence, 48 h; Potency, µM (highest dose often 46.2 µM), inactives show top-dose activity change, negative = growth inhibition, actives largely listed as inhibitors; hit rate 15% among 420,000; AID 686978, 2013; further: potency means the concentration at half of the fitted maximal effect; nearly all actives have a fitted effect of over 55% in size
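Growth kinetics read by CellTiter-Glo luminescence after ≥48 hr at 37 °C. Cells: DT40 Tdp1-/- stably carrying human TDP1, 400 per well, compound exposure in the absence of CPT (DMSO vehicle).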
IL1B secr inh – qHTS for Inhibitors of Inflammasome Signaling: IL-1-beta AlphaLISA Primary Screen | THP-1 LPS/ATP IL-1B secretion, AlphaLISA, 16 h; hits give low values | hit rate 4.7% among 360,000 | activity change, % at 57.5 µM; in the data active means activity change below about -50%; inconclusive means mostly about -30% to -49%
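THP-1 cells pretreated 1 hr with compounds (up to 57.5 uM final), then stimulated with LPS (250 ng/mL final) plus ATP (1.25 mM final); secreted IL-1B measured by AlphaLISA after 16 hr, decreased signal indicating inhibition.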
DT40 TDP1 CPT – qHTS for Inhibitors of human tyrosyl-DNA phosphodiesterase 1 (TDP1): qHTS in cells in presence of CPT; AID 686979, 2013; chicken DT40 Tdp1-/-;hTDP1 cells + 20 nM CPT, ATP luminescence, 48 h; Potency, µM (titrated, usually from 46.2 µM), without a hit: top-dose activity change, negative = growth inhibition, most hits filed as inhibitors; hit rate 12% among 420,000; further: potency means the concentration at half of the fitted maximal effect; nearly all actives have a fitted effect of over 55% in size
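Chicken DT40 Tdp1-/- cells complemented with human TDP1, 400 cells/well, exposed to compounds plus 20 nM camptothecin for at least 48 h at 37 C; viability read as ATP content by CellTiter-Glo luminescence.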
HT1080-NT tox – qHTS for induction of synthetic lethality in tumor cells producing 2HG: qHTS for the HT-1080-NT fibrosarcoma cell line; HT-1080-NT fibrosarcoma viability, CellTiter-Glo ATP luminescence, 48 h; Potency, µM (series often up to 46.1 µM), for inactives: at the top dose activity, negative = less viability, hits mostly cytotoxic; hit rate 1.6% among 360,000; AID 686970, 2013;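 further: NT is the 2HG producing partner of a matched IDH1 knockdown line; potency means the concentration at half of the fitted maximal effect; 0% = DMSO-treated cells and -100% = media-only wells without cells; nearly all actives have a fitted effect of over 55% in size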
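Toxicity toward the 2HG-producing NT line was scored as %Activity, normalised to DMSO and no-cell wells, from CellTiter-Glo luminescence after 48 hours' treatment.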
* = called active by the depositor; ? = inconclusive; · = no result shown; [ ] = remark or other dose. Shown are actives, neighbours in structure and some others; about 19% of the full set was active somewhere. Unless noted, the call rests on the fitted dose curve; in most records, active means well fitted curve in the direction sought with a large enough effect; inconclusive means small, poorly fitted or top-dose-only effect, or another doubt; inactive means no such curve, though single readings can be large; an effect the other way counts as inactive or inconclusive. Unless noted, on the % scale 0 is the no-effect control and ±100 the full control effect.

SMILES	HT1080 IDH1KD tx	TDP1 cell noCPT	IL1B secr inh	DT40 TDP1 CPT	HT1080-NT tox
O=C1NC(c2ccccc2)=C(c2nc3ccccc3s2)C(c2ccc(F)cc2)N1 (centres undefined)	?	?	-75*	?	?
CC(C)(C)C(=O)Nc1ccc(-c2cn3ccsc3n2)cc1	-4%	?	-4	14µM*	-1%
COc1ccc(Cc2nc3ccc(C(=O)NC4CCOC4)cc3o2)cc1 (centres undefined)	11%	14%	33	-4%	9%
CCOc1ccccc1NC(=O)CN1C(=O)COc2ccc(S(=O)(=O)N3CCCCCC3)cc21	·	21µM*	·	?	·
O=C(c1ccc(-c2ccccc2)c(F)c1)C1CCCN(C(=O)c2cncs2)C1 (centres undefined)	-6%	13µM*	?	?	-18%
CCOc1cc(C(=O)NC(C)c2ccncc2)cc(OCC)c1OCC (centres undefined)	8%	-18%	-4	-19%	-1%
COc1cc(OC)c(/C=C/c2cc3ccccc3c[n+]2C)c(OC)c1	·	1µM*	·	0.5µM*	·
CCOC(=O)C(=O)Nc1ccc(Oc2ccccc2)cc1	1%	16%	0	-22%	-1%
O=C(N/N=C/c1cccc(O)c1)c1ccc(-n2cnnn2)cc1	-1%	?	2	-1%	-14%
O=[N+]([O-])c1cc(N=Nc2ccc3ccccc3c2)ccc1O	0%	?	2	18µM*	-7%
CS(=O)(=O)N(CC(=O)Nc1ccccc1C(=O)NCCc1ccccc1)c1ccc2c(c1)OCCO2	-2%	21µM*	-14	29µM*	7%
COC(=O)Nc1ccc(S(=O)(=O)N2CCC(C(=O)NC3CCCCC3)CC2)cc1	-2%	?	-7	-26%	-9%
CCCCCC(C)NC(=S)NC(=O)c1cc(S(=O)(=O)N2CCOCC2)ccc1C (centres undefined)	-21%	?	-1	?	-13%
CCN(CC)CCN(Cc1cc2ccc(C)cc2[nH]c1=O)C(=O)Nc1ccc(Cl)cc1	18%	?	-15	?	3%
CCc1nnc(NC(=O)CCC(=O)Nc2ccccc2)s1	5%	-1%	0	-4%	3%
C=CCNC(=S)N/N=C(\C)c1cccc(OC)c1	11%	2.1µM*	-77*	1.2µM*	-4%
Cn1c(SCc2nnc(-c3ccccc3Br)o2)nc2sc3c(c2c1=O)CCC3	6%[9.24 µM]	18µM*	-29	?	?
COc1ccc(NC(=O)Nc2nnc(N3CCCC3)s2)cc1	·	?	·	-14%	·
COc1ccccc1NC(=O)C(=O)NCC1COc2ccccc2O1 (centres undefined)	-9%	0.56µM*	-5	-7%	6%
CCc1ccc(CNC(=O)c2cc3n(n2)CCCN(Cc2ccccc2)C3=O)cc1	·	?	·	16µM*	·
CC(C)(C)[C@H]1CCC(=O)N(CCSc2ccc(Br)cc2)CC1	·	22µM*	·	?	·
COc1ccc(S(=O)(=O)N2CCCCCC2)cc1N(C)S(=O)(=O)c1ccc(C)cc1	-3%	13µM*	-3	?	0%
CCc1ccc(NC(=O)CN2CCCN(Cc3cccc(Cl)c3)S2(=O)=O)cc1	·	-21%	·	?	·
COc1cccc(C(C)NC(=O)Nc2cc(Cl)ccc2OC)c1 (centres undefined)	?	?	21	0%	?
CC(=O)c1cccc(NC(=O)c2nc(-c3ccccc3)n(-c3cccc(Cl)c3)n2)c1	·	13µM*	·	16µM*	·
SMILES	HT1080 IDH1KD tx	TDP1 cell noCPT	IL1B secr inh	DT40 TDP1 CPT	HT1080-NT tox
O=C(CN1C(=O)c2ccc([N+](=O)[O-])cc2C1=O)NCC1CCCO1 (centres undefined)	-1%	-13%	0	-2%	-1%
CCOc1ccccc1NC(=O)Cn1nc(N2CCN(c3ccccc3)CC2)ccc1=O	·	18µM*	·	?	·
COc1ccc(OC)c(Nc2nc(N(C)c3ccccc3)nc(N)c2[N+](=O)[O-])c1	-6%	?	24	?	-8%
Cc1[nH]c2ccc(C(=O)N3CCN(c4ccc(F)cc4)CC3)cc2c1C	0%	-17%	0	?	-1%
COc1ccc(OC)c(/C=C/c2cc3ccccc3c[n+]2C)c1	·	2µM*	·	2.8µM*	·
O=C(C1CCN(S(=O)(=O)c2ccccc2[N+](=O)[O-])CC1)N1CCOCC1	3%	-10%	13	-12%	-2%
COc1ccc(N=c2cc(-c3ccc(OC)cc3)oc3ccccc23)cc1	?	23µM*	·	?	-16%
CCCCc1c(Cc2ccccc2)ncn1CCc1ccccc1OC	18µM*	5.2µM*	-58*	2.9µM*	?
COc1ccc2nc(-c3ccccn3)[nH]c2c1	-9%	-10%	0	-17%	-30%
CC1(C)Cc2c(sc(NC(=O)COc3cccc4ccccc34)c2C#N)C(C)(C)N1	15µM*	13µM*	-100*	10µM*	9.2µM*
Cc1ccc(NC(=O)c2ccc3c(c2)CCN3S(C)(=O)=O)c(C)c1	-7%	-30%	?	-3%	6%
CN1C[C@@H]2C(c3ccccc3)C3(c4ccc(C#N)cc4)CC2(C3)[C@H]1c1ccccc1 (some centres undefined)	0%	?	7	?	-8%
CCN(CC)c1ccc(C(=O)NNC(=O)CCl)cc1	?	?	?	16µM*	-15%
S=C(NCc1ccccc1)Nc1ccc2ccccc2c1	0%	2%	-76*	10%	0%
Cn1cccc1/C=N/NC(N)=S	15%	21µM*	25	?	3%
CCc1ccc(OCC(=O)NNC(=O)c2cc(S(=O)(=O)N(C)C)ccc2N2CCCC2)cc1	-8%	-27%	-14	-30%	-11%
COc1ccc(-c2nc3nc(C)cc(=O)n3[nH]2)cc1	-1%	-4%	6	1%	16%
Cc1nc(-c2cccc(S(=O)(=O)N3CCCC(C)C3)c2)cs1 (centres undefined)	-7%	?	-16	15µM*	-4%
COc1ccc(CN(C)C(=O)CCCNC(=O)c2ccc(Cl)cc2)cc1	-1%	-15%	0	-11%	2%
CCn1cc(CN2CCCC(C(=O)Nc3cccc(-n4cccn4)c3)C2)c(C)n1 (centres undefined)	-8%	-5%	9	-3%	1%
COCC(=O)Nc1cc(C(=O)NC2CCc3ccccc32)c2c(c1)nc(-c1ccncc1)n2C (centres undefined)	·	?	·	-3%[9.04 µM]	·
CNC(=O)C1(C)Cc2c(-c3ccc4c(c3)OCO4)ccnc2O1 (centres undefined)	6%	?	30	?	19%
CC1CN(C(=O)c2ccc(OC3CCN(Cc4ccccn4)CC3)cc2)CCN1C (centres undefined)	-6%	-5%	11	-2%	6%
Cc1cccc(NC(=S)N(CCCN2CCCC2)Cc2cccn2Cc2ccc(Cl)cc2)c1	?	16µM*	-87*	?	13µM*
